BAZ2B inh: BAZ2B (human) inhibition | Q9UIF8 | AlphaScreen BAZ2B-H3K14Ac peptide displacement | Potency, µM (doses to about 114 µM), for inactives: top-dose activity change, negative = inhibition, hits mostly inhibitors | 4.4% of 360,000 active | AID 504333; further: on the % scale 0 is the no-effect control and ±100 the full control effect; nearly all actives have a fitted effect of over 60% in size
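AlphaScreen displacement: compounds (up to 110uM) incubated 30 min at room temperature with a preformed 50 nM BAZ2B/50 nM biotinylated H3K14Ac peptide complex in PBS pH 7.4 with Tween-20. Donor and acceptor beads at 10 ug/mL final added, 20 min light-protected before reading.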
Sfp PPTase inh: blocks B. subtilis Sfp PPTase activity; Q9F4F7; Biochemical Sfp PPTase activity, qHTS; Potency, µM, for the others: largest response in the series, negative = inhibition, most hits filed as inhibitors; 3.5% of 310,000 active;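 further: the enzyme is Sfp with the accession as filed and its product quenches rhodamine fluorescence; 0% = enzyme reaction without inhibitor and -100% = no enzyme wells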
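After 15 min at room temperature with compound, 15 nM Sfp received 5 uM rhodamine-CoA plus 12.5 uM BHQ-2-ybbR (50 mM Hepes pH 7.6, 10 mM MgCl2). Rate came from the fluorescence difference over 30 min, ex 525/em 598 nm.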
JMJD2A Tudor: inhibitors of human JMJD2A Tudor domain | O75164 | Potency, µM (doses to about 114 µM), without a hit: at the highest dose activity change, negative = inhibition, actives largely listed as inhibitors | AlphaScreen JMJD2A-Tudor / H3K4me3 peptide binding | 4.4% of 390,000 active; further: on the % scale 0 is the no-effect control and ±100 the full control effect; nearly all actives have a fitted effect of over 50% in size
G9a block: G9a (human) methyltransferase inhibition. Q96KQ7. AID 504332. 8.8% of 350,000 active. G9a H3K9 monomethylation, AlphaScreen, 2 h. Potency, µM (titrated, usually from 102 µM), for inactives: at the highest dose activity, negative = inhibition, usual class: inhibitors; further: on the % scale 0 is the no-effect control and ±100 the full control effect; nearly all actives have a fitted effect of over 75% in size
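Methyltransferase reactions run at room temperature for 2 h (20 nM enzyme, 500 nM biotin-H3K9 peptide, 20 uM SAM) after a 15 min compound preincubation; product detected by AlphaScreen beads and anti-H3K9me1 antibody.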
12-LOX inh: blocks human arachidonate 12S-lipoxygenase. purified 12hLO, xylenol orange hydroperoxide absorbance. Potency, µM (top dose mostly 108 µM), without a hit: top-dose activity change, negative = inhibition, usual class: inhibitors. 1.1% of 580,000 active; further: on the % scale 0 is the no-effect control and ±100 the full control effect
Target sequence (P18054 whole entry, looked up): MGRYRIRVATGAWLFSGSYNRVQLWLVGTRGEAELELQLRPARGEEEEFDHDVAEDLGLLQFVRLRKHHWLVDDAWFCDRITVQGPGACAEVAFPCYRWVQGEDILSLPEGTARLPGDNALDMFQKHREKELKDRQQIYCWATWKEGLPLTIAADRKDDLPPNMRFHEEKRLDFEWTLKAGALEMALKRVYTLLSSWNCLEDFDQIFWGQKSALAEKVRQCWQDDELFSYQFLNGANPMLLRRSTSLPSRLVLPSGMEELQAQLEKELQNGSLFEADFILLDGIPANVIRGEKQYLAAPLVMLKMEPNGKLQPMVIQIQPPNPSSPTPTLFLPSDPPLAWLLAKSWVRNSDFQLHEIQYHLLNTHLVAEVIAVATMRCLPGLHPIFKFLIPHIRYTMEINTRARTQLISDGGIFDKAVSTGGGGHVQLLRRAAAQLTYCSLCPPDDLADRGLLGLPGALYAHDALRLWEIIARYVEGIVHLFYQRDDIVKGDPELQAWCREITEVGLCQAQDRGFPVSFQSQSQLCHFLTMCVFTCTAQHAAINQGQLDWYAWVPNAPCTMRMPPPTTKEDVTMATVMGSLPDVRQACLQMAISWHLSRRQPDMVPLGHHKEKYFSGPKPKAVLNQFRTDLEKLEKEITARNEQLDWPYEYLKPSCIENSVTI
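Purified human 12hLO (150 nM final) in 25 mM Hepes, 0.01% Triton X-100, pH 7.0 was preincubated 15 min at room temperature with compound. Then 40 uM arachidonic acid was added, 30 min. Hydroperoxide was read by Fe-XO absorbance ratio 573/405 nm.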
HP1b binding inh: inhibitors of HP1-beta chromodomain binding to methylated histone tails. AlphaScreen HP1-beta / biotin-H3K9me3 peptide binding. Potency, µM (series often up to 114 µM), without a hit: top-dose activity change, negative = inhibition, usual class: inhibitors. P83916. 0.56% of 390,000 active; further: nearly all actives have a fitted effect of over 70% in size
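Compound inhibition of the preformed complex between 50 nM HP1-beta and 50 nM biotinylated H3K9me3 peptide was read by AlphaScreen. Buffer was PBS pH 7.4 with 0.01% Tween-20. Incubations ran 30 min at room temperature, with 10 ug/mL donor/acceptor beads.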
An asterisk follows results filed as active; ? = inconclusive; nt = no result given; [ ] = remark or other dose. The list is not random: actives were taken first. Their share in the collection is about 8.7%. The call rests on the fitted dose curve; in most records, active means well fitted curve in the direction sought with a large enough effect; inconclusive means small, poorly fitted or top-dose-only effect, or another doubt; inactive means no such curve, though single readings can be large; an effect the other way counts as inactive or inconclusive. Potency means the concentration at half of the fitted maximal effect.

SMILES	BAZ2B inh	Sfp PPTase inh	JMJD2A Tudor	G9a block	12-LOX inh	HP1b binding inh
O=C(NNS(=O)(=O)c1ccc(F)cc1)c1ccccc1O	?	11.1%	1.7%	31.6µM*	0.0%	23.6%
Cc1ccc(-c2cc3c(=O)n(CCNC(=O)c4cccc(N(C)C)c4)ccn3n2)cc1C	nt	nt	nt	nt	33.6%	nt
CC(C)N1C(=O)C2C(c3ccccc3O)NC(C)(C(=O)O)C2C1=O (configuration not stated)	?	20µM*	-7.6%	1.9%	21.9%	54.9%
CC(=O)NCCC(=O)N1CCCC1C(=O)Nc1cccc(-n2cccn2)c1 (configuration not stated)	nt	nt	nt	nt	5.3%	nt
O=C(Nc1ccc(Cl)cc1)N1CCn2c(nnc2C2CC2)C1	nt	nt	nt	nt	20.1%[176 µM]	nt
c1ccc2c(c1)Sc1ccccc1N2CCN1CCCC1	nt	0.4%	nt	-40.8%[12.7 µM]	nt	nt
COc1ccc(/C=C2/SC(=S)N(CCCC(=O)Nc3ccccc3C(=O)O)C2=O)cc1	?	27.2%	?	79.4µM*	?	-32.1%
CN(C)C[C@@H]1CN(c2ccccn2)C[C@H]1NC(=O)Cn1c(=O)oc2ccccc21	nt	nt	nt	nt	9.3%	nt
Cc1nnc(NC(=O)c2ccc(S(=O)(=O)N(C)Cc3ccccc3)cc2)o1	79.4µM*	29.3%	?	-1.5%	nt	42.7%
COC(=O)C(C(=O)OC)C(c1ccc(Cl)cc1)C(C)C(=O)c1ccc(C)cc1 (configuration not stated)	nt	nt	nt	nt	7.7%	nt
O=C(CCC(F)(F)F)N1CCC2(CCCN(CC3CCCCC3)C2=O)C1 (configuration not stated)	nt	nt	nt	nt	20.6%	nt
CCOC(=O)c1c(NC(=O)C2COc3ccccc3O2)sc2c1CC(C)(C)NC2(C)C (configuration not stated)	?	?	-28.4%	56.2µM*	?	13.6%
CN(Cc1cc(Cl)cc(Cl)c1O)Cc1c(O)ccc2ccccc12	nt	nt	?	nt	?	-6.9%[57 µM]
CCOC(=O)CN1NC2(CCC(C(C)(C)C)CC2)NC1=S (configuration not stated)	?	22.4µM*	39.8µM*	14.1%[12.7 µM]	?	32.4%
O=C(O)c1cc(=O)n(Cc2ccccc2)c(=O)[nH]1	?	?	28.2µM*	15.8µM*	?	17.1%
Cn1c(SCC(=O)N=Nc2c(O)[nH]c3ccccc23)nc2ccccc21	10.2%	1.8%	nt	-6.0%	nt	nt
Cc1ccccc1C(=O)NNS(=O)(=O)c1ccc(F)cc1	nt	nt	nt	nt	0.4%	nt
O=C(CSc1nnnn1Cc1ccccc1)N1CCN(S(=O)(=O)c2ccc3c(c2)CCC3)CC1	nt	nt	nt	nt	-1.1%	nt
CC(=O)Oc1ccc2c(-c3ccc(F)cc3)noc2c1	nt	nt	nt	nt	4.4%	nt
O=C(NCCF)C1Nc2ccc(OC(F)(F)F)cc2C2C=CCC12 (configuration not stated)	nt	nt	-35.0%	nt	1.0%	9.5%
COc1ccc(NC(=O)c2ccc(Br)o2)cc1	?	12.4%	-10.6%	31.6µM*	8.5%	25.8%
Cc1ccc(NC(=O)C2(c3ccccc3)CCOCC2)cc1	-9.3%	20.6%	50.1µM*	7.1%	9.5%	-5.8%
CN1CCc2c(sc3c2C(=O)NC(c2ccc(-c4cccc(Cl)c4)o2)N3)C1 (configuration not stated)	39.8µM*	50.1µM*	50.1µM*	nt	nt	?
O=C(Nc1oc2ccc(Cl)cc2c(=O)c1-c1ccccc1)c1ccc([N+](=O)[O-])cc1	nt	nt	nt	nt	1.0%	nt
O=C(NCc1ccccn1)c1ccc2c(c1)N(Cc1ccccc1)C(=O)c1ccccc1S2=O (configuration not stated)	nt	nt	nt	nt	-7.8%	nt
SMILES	BAZ2B inh	Sfp PPTase inh	JMJD2A Tudor	G9a block	12-LOX inh	HP1b binding inh
CSc1ccc(C2NC(=O)c3c(sc4c3CCN(C)C4)N2)cc1 (configuration not stated)	-33.7%	?	?	39.8µM*	95.9%	1.1%
COc1ccc(N2CC(C(=O)Nc3nnc(SCC(=O)NCc4ccco4)s3)CC2=O)cc1 (configuration not stated)	50.1µM*	50.1µM*	?	44.7µM*	-12.1%	-4.6%
CCN1CCC2(CC1)C(C#N)=C(N)Oc1c2sc2nc(C)cc(C)c12	-24.4%	50.1µM*	-10.9%	?	?	29.5%
O=C(NC1CCCC1)C(c1ccncc1)N(C(=O)c1csnn1)C1CCCC1 (configuration not stated)	-0.9%	56.2µM*	1.4%	-7.0%	-11.4%	38.0%
COc1cc(C(=O)OCC(=O)c2cc(C)n(CC3CCCO3)c2C)cc(OC)c1C (configuration not stated)	50.1µM*	nt	44.7µM*	?	68.4%	-13.4%
Cc1ccccc1C(=O)N1CCC(C(=O)Nc2ccc(S(=O)(=O)N3CCCCC3)cc2)CC1	-6.9%	4.8%	-11.8%	nt	44.7µM*	10.0%
COc1ccccc1OC1(C(=O)O)CCN(Cc2cnn(C(C)C)c2)CC1	nt	nt	nt	nt	-18.2%	nt
CC(C)OC(=O)c1nn2c(C(F)(F)F)cc(-c3ccc(Br)o3)nc2c1Br	-4.3%	0.7%	-21.9%	35.5µM*	?	10.3%
Cc1ccc(C(=O)NC(=S)N2CC(C)OC(C)C2)cc1[N+](=O)[O-] (configuration not stated)	-32.4%	3.9%	-28.8%	39.8µM*	-7.1%	2.6%
O=C(SCc1c(O)c2ccccc2oc1=O)c1ccccc1	nt	nt	nt	nt	28.2µM*	nt
O=C1c2ccccc2C(=O)N1CCSc1ncn[nH]1	48.5%	-7.5%	-1.9%	-9.5%[59 µM]	0.0%[57.4 µM]	42.2%
COc1ccc(CN2CCNC(=O)C2CC(=O)NC2CCC2)c(OC)c1 (configuration not stated)	-12.6%	19.9%	-8.1%	-17.6%	?	18.0%
COCCN1C(=S)N[C@@H](c2cccc(F)c2)C(C(=O)OC)=C1C	-38.8%	10.6%	nt	19.3%[12.7 µM]	nt	nt
COc1ccc2sc(-c3ccccc3OC)c(-c3ccc(OCCN(C)C)cc3)c2c1	nt	nt	50.1µM*	nt	?	-34.7%
Cc1cc(Br)ccc1NS(=O)(=O)c1c(C)[nH]c(=O)[nH]c1=O	-0.9%	-7.3%	-11.5%	44.7µM*	-9.3%	25.2%
O=C1c2cccc3c([N+](=O)[O-])ccc(c23)C(=O)N1Cc1cccnc1	39.8µM*	?	-21.1%[57.1 µM]	?	-14.8%	?
Cc1ccc(S(=O)(=O)N(C)CCCC(=O)Nc2ccc(F)cc2)cc1	nt	14.4%	-10.6%	-28.1%	-20.1%	38.2%
Cc1[nH]ncc1C(=O)N1CCOC(Cc2ccc(F)cc2)C1 (configuration not stated)	nt	nt	nt	nt	2.4%	nt
